Assay outcomes deposited in PubChem BioAssay by Sanford-Burnham Center for Chemical Genomics.
CF NFkB inh = inhibitors of PAF-induced NF-kB signaling, primary screen, cell-based, GFP fluorescence, uHTS; inhibition, % at 5 µM; AID 588850, 2011; KKLEB NF-kB-GFP reporter, GFP fluorescence overnight; actives 0.86% (n = 360,000);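 active = at least 50% inhibition at 5 µM, scaled per plate between neutral and stimulator controls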;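 also: PAF is a Pseudomonas aeruginosa culture filtrate used as stimulus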
KKLEB cytotox = cytotoxicity in KKLEB CF airway cells, primary screen, cytotoxicity control for CF NF-kB inhibitor project, cell-based, uHTS, fluorescence assay plates | activity change (cytotoxicity), % at 5 µM | actives 0.36% (n = 360,000) | AID 602141, 2011 | KKLEB CF airway cells viability, ATPlite luminescence, overnight; stronger effect = lower value; cells stimulated with P. aeruginosa culture filtrate;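 active = corrected activity change at or below -50% at 5 µM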
HIF-2a inh = HIF-2a reporter inhibitors, primary screen, luminescence, 786-0 RCC cells; 786-0 RCC cells HIF-2a reporter, luciferase luminescence, overnight; inhibition, % at 18.8 µM; actives 0.72% (n = 360,000); AID 624352, 2012;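 active = inhibition of the luminescence signal of 40% or more relative to plate controls, in a single-dose primary screen at 18.75 µM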
TROY signal inh = inhibitors of TROY-driven NF-kB signaling, primary screen, Q293 LMP1-TROYcd cells, NF-kB luciferase, uHTS | Q293 LMP1-TROYcd NF-kB luciferase reporter, 4 h | inhibition, % at 10 µM | actives 0.98% (n = 360,000) | AID 1347056, 2019;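 active = compounds whose plate-normalised and pattern-corrected inhibition of the luciferase reporter signal at the single screening dose is 50% or more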
Peg3 prom inh = Peg3 promoter-driven luciferase inhibitors, primary screen, cell-based, HeLa, luciferase luminescence | inhibition, % at 20 µM | AID 588405, 2011 | HeLa PEG-Prom luciferase reporter, overnight | actives 1.7% (n = 360,000);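 active = inhibition of at least 50% at 20 µM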
TWEAK-Fn14 inh = inhibitors of TWEAK-Fn14 signaling, primary screen, luciferase reporter cells, uHTS; TWEAK-stimulated Fn14 reporter cells, luciferase luminescence, 8 h; inhibition, % at 10 µM; actives 2% (n = 360,000); in the data active = inhibition above about 50%
Large screens that a line does not name were inactive. A selection: hits, their analogues and other compounds. The true share with any hit is near 4%.

N#Cc1c(N)[nH]c2ccc(Sc3ccccc3)cc12	none
CC(C)Nc1nc(Nc2ccccc2Cl)c2sccc2n1	TWEAK-Fn14 inh 64.5
Cc1ccccc1N(C(=O)c1snc(C(N)=O)c1N)C(C(=O)NCc1ccccc1)c1ccc(O)cc1 (configuration not stated)	none
O=C1OC(c2ccccc2)(c2cc(Br)c(O)c(Br)c2)c2ccccc21 (configuration not stated)	TROY signal inh 53
Cc1ccc(S(=O)(=O)N(C(=O)c2ccncc2)c2ccc(OC(=O)c3ccncc3)cc2)c(C)c1	CF NFkB inh 71.6, KKLEB cytotox -50.5, Peg3 prom inh 52.5, TWEAK-Fn14 inh 50.4
Cc1ccc(N(C)S(=O)(=O)c2cccc(C(=O)OCC(=O)c3c(N)n(C)c(=O)n(C)c3=O)c2)cc1	TROY signal inh 52
CC(C)Oc1cccc(C(=O)NC(=S)Nc2cccnc2)c1	none
CC(=O)Nc1ccc(S(=O)(=O)NCc2cc(=O)n(C)c(=O)n2C)cc1	none
Cc1cc2c(=O)n(Cc3ccco3)c(SCC(=O)c3ccc(Cl)s3)nc2s1	TWEAK-Fn14 inh 54.4
C/C(=N\Nc1cccc2cccnc12)c1ccc(N)cc1	TROY signal inh 62
Oc1ccc(C[C@H]2CNCCN2CCc2cccc3ccccc23)cc1	none
O=C(CN(C1CCCCC1)S(=O)(=O)c1ccc(F)cc1)NCC1CCCO1 (configuration not stated)	CF NFkB inh 91, KKLEB cytotox -95, Peg3 prom inh 98
O=C(CN1CCN(c2ncc(C(F)(F)F)cc2Cl)CC1)NCCNc1ncc(C(F)(F)F)cc1Cl	TWEAK-Fn14 inh 75.6 (no result: TROY signal inh)
C[C@]12c3[nH]c4ccccc4c3CCN1C(=O)C(CC(=O)NCCCn1ccnc1)C[C@@H]2C(=O)N1CCCCC1 (some centres not stated)	none
COc1ccc2cc(C#N)c(SCC(=O)N3CCCC3)nc2c1	none
COc1ccc(-c2nc(SCC(=O)N(CC(C)C)c3c(N)n(Cc4ccccc4)c(=O)[nH]c3=O)n[nH]2)cc1	none
Cc1cc(Cl)ccc1OCC(=O)N(Cc1ccco1)c1c(N)n(Cc2ccccc2)c(=O)[nH]c1=O	none
CN(C)S(=O)(=O)c1cccc(NC(=O)c2ccc(NS(=O)(=O)c3cccs3)cc2)c1	none
COc1ccc(CCN2C(=O)CSC2=S)cc1OC	HIF-2a inh 61, Peg3 prom inh 60
NCc1csc(Nc2ccc(C(=O)c3ccccc3)cc2)n1	none
COc1ccc(C(=O)c2ccc(Cl)cc2)c2ccccc12	none
O=C(Nc1ccc2c(c1)OCCO2)C(c1cc2ccccc2o1)N1CCN(c2ccc(F)cc2)CC1 (configuration not stated)	TROY signal inh 85, TWEAK-Fn14 inh 85
O=C(Cc1csc(Nc2nc(=S)[nH]c3ccccc23)n1)NCc1cccc(Cl)c1	none
CCc1ccc(/C=C2/SC(=S)N(CCCC(=O)Nc3ccccc3C(=O)O)C2=O)cc1	TROY signal inh 75
O=C(/C=C/c1ccco1)Nc1sc2c(c1C(=O)O)CCC2	none
COc1ccc(/C=C/C(=O)Nc2ccccc2C(F)(F)F)cc1OC	none
Cn1nc(C(=O)Nc2ccc3c(c2)OCCO3)cc1C(=O)O	TROY signal inh 61.1, TWEAK-Fn14 inh 72.4
CC12C=CC(=O)C=C1C(F)CC1C3CCC(O)(C(=O)CO)C3(C)CC(O)C12F (configuration not stated)	CF NFkB inh 69.1
Cc1ccc(C(=O)NCC(=O)N/N=C/c2cccs2)cc1C	none
CN(C)/N=C/C=C1\CCC/C(=C\c2ccc(F)c(F)c2)C1=O	TWEAK-Fn14 inh 87.4
CCCC(C(=O)NC(C)(C)C)N(Cc1ccc(F)cc1)C(=O)c1snc(C(N)=O)c1N (configuration not stated)	Peg3 prom inh 97.3
Cc1noc(C)c1C(=O)Nc1ccc(N(C)C)cc1	none
CCN(Cc1ccccc1)C(=O)c1nn(-c2ccc(OC)cc2)c(=O)c2c1c1ccccc1n2C	Peg3 prom inh 67.7
O=C(Nc1cccc(S(=O)(=O)Nc2ccccc2F)c1)c1ccc2ccccc2n1	none
COc1ccc(S(=O)(=O)Nc2ccccc2OC)cc1NC(=O)c1cc2ccccc2oc1=O	CF NFkB inh 58, KKLEB cytotox -55
O=C(/C=C/c1ccc(Cl)c([N+](=O)[O-])c1)Nc1cccc(NC(=O)c2ccco2)c1	Peg3 prom inh 114, TWEAK-Fn14 inh 55
Nc1nonc1-n1nnc(C(=O)N/N=C/c2ccoc2)c1CSc1ccc(Cl)cc1	none
Cc1cccc(N2CCN(C(=O)C3CCC(=O)N(C4CC4)C3)CC2)c1C (configuration not stated)	none
O=C(CNC(=O)c1ccc(Br)cc1)OC1CCOC1=O (configuration not stated)	none
COc1ccc(CC(=O)Nc2nc(-c3cc(OC)ccc3OC)cs2)cc1	TWEAK-Fn14 inh 65
Cn1c(=O)c(C(=O)NNC(=O)c2ccc(Br)cc2)c(O)c2ccccc21	Peg3 prom inh 54
CCc1c(C)nc2ccc(Br)cc2c1Cl	none
O=C1CN(C(=O)COC(=O)COc2ccccc2)c2ccccc2N1	none
O=C(/C=C/c1cccc(F)c1)c1ccc(N2CCOCC2)cc1	none
CCC(C)[C@@H](NC(=O)OC(C)(C)C)c1nnc(S(=O)(=O)Cc2cccc(C)c2)o1 (some centres not stated)	CF NFkB inh 82.2, Peg3 prom inh 107.8
Nc1nc(Cl)nc2ccc(Br)cc12	TROY signal inh 71, TWEAK-Fn14 inh 75
Cc1ccccc1C1(O)c2ccccc2-c2ccccc21	none
CCc1ccc(OCc2n[nH]c(=S)n2Cc2ccccc2)cc1	none
COc1ccc(OCC(O)Cn2c(=N)n(CCN3CCCCC3)c3ccccc32)cc1 (configuration not stated)	none
CN1CCN(C2Cc3cc(F)ccc3Sc3ccc(Cl)cc32)CC1 (configuration not stated)	none
Cc1cc(NC(=O)CCS(=O)(=O)c2nc(-c3ccccc3)cc(C(F)(F)F)n2)no1	CF NFkB inh 76, HIF-2a inh 65, TROY signal inh 56, Peg3 prom inh 106, TWEAK-Fn14 inh 54
COc1ccc([C@H]2C(C(=O)O)=C[C@@H](C(C)(C)C)N2S(=O)(=O)c2ccc(C)cc2)cc1OC	none
C=CC[C@H](CC(=O)N(CCO)Cc1ccccc1)C(=O)N[C@H](COC(=O)[C@@H](CC=C)Cc1ccc(F)cc1)Cc1c[nH]c2ccccc12	Peg3 prom inh 61, TWEAK-Fn14 inh 60
CCOc1ccc(NC(=O)c2ccncc2)cc1	none
CCOc1ccc(N2C(=O)CC(Sc3nc4ccc(OCC)cc4s3)C2=O)cc1 (configuration not stated)	none
COc1ccc2cc(CCOC3CCCCO3)ncc2c1 (configuration not stated)	TWEAK-Fn14 inh 60
